# Columns and labels:
# Experiment in all cases: thermal shift delta Tm vs DMSO control; higher = stronger stabilization (binding)
# Details in all cases: 12.5 µM; protein concentration 2 µM
# [1] = test system: LOC_OS02G45750-cb003
# Method in brief: (§1)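 The melting temperature shift given here is a triplicate mean, measured against protein that received only DMSO. Melting temperatures came from Boltzmann fits of differential scanning fluorimetry data on E. coli-expressed, purified rice kinase domain constructs. Each 19.5 μl well contained 2 μM kinase, 100 mM potassium phosphate pH 7.5, 150 mM NaCl, 10% glycerol, 5 × SYPRO Orange and compound in DMSO. Plates were scanned from 25°C to 95°C at 0.05°C/s.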
# [2] = test system: LOC_OS02G54510-cb004
# Method in brief: as §1
# [3] = test system: LOC_OS03G04050-cb001
# Method in brief: as §1
# [4] = test system: LOC_OS03G12390-cb001
# Method in brief: as §1
# [5] = test system: LOC_OS03G27990-cb004
# Method in brief: as §1
# [6] = test system: LOC_OS03G50450-cb001
# Method in brief: as §1
# [7] = test system: LOC_OS03G50810-cb003
# Method in brief: as §1
# [8] = test system: LOC_OS04G35114-cb001
# Method in brief: as §1
# [9] = test system: T1, LOC_OS04G38480-cb003
# T1 sequence (whole entry): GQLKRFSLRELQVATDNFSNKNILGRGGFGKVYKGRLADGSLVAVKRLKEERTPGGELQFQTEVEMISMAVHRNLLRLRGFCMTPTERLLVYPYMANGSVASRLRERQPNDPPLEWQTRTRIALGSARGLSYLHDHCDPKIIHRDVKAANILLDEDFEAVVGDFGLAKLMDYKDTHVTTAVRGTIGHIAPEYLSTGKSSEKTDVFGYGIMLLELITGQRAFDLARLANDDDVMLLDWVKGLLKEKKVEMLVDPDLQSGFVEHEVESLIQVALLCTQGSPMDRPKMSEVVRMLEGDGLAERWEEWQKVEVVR
# Method in brief: as §1
# [10] = test system: T2, LOC_OS04G41100-cb001
# T2 sequence (whole entry): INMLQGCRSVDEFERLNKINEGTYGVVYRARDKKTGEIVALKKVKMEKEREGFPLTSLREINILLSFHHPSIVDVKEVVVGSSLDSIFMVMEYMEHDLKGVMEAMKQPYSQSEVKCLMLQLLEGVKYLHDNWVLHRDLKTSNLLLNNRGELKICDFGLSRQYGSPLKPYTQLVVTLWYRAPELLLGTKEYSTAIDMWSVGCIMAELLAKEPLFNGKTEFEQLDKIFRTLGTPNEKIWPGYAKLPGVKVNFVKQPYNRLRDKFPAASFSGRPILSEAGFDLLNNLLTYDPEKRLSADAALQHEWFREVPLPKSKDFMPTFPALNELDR
# Method in brief: as §1
# [11] = test system: LOC_OS04G57630-cb004
# Method in brief: as §1
# [12] = test system: LOC_OS05G07850-cb002
# Method in brief: as §1
# [13] = test system: LOC_OS05G16824-cb004
# Method in brief: as §1
# [14] = test system: LOC_OS05G28520-cb001
# Method in brief: as §1
# [15] = test system: LOC_OS05G30820-cb001
# Method in brief: as §1
# [16] = test system: LOC_OS05G43570-cb004
# Method in brief: as §1
# [17] = test system: LOC_OS06G16330-cb003
# Method in brief: as §1
# [18] = test system: T3, LOC_OS06G22820-cb001
# T3 sequence (whole entry): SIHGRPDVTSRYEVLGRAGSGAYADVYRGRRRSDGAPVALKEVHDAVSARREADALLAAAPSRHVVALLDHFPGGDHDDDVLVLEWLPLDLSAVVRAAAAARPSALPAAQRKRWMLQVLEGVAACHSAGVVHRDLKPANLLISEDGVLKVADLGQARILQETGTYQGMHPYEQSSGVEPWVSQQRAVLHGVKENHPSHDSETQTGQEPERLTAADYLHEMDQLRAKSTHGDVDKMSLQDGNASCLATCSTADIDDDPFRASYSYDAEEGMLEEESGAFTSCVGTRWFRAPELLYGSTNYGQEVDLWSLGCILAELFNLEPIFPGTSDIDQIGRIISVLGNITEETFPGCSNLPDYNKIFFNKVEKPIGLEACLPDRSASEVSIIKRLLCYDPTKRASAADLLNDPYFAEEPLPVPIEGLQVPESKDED
# Method in brief: as §1
# [19] = test system: LOC_OS07G06570-cb004
# Method in brief: as §1
# [20] = test system: LOC_OS07G07230-cb001
# Method in brief: as §1
# Sequence of LOC_OS06G16330-cb003 (as listed by the source): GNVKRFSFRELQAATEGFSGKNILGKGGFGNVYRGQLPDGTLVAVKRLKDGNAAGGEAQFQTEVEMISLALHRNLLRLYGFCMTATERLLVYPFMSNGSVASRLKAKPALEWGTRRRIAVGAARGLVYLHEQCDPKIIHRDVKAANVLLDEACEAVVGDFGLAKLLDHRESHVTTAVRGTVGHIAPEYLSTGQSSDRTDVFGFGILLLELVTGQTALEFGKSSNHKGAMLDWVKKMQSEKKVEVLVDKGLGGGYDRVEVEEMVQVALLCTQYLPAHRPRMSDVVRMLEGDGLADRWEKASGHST
Compound,thermal shift delta Tm [1],thermal shift delta Tm [2],thermal shift delta Tm [3],thermal shift delta Tm [4],thermal shift delta Tm [5],thermal shift delta Tm [6],thermal shift delta Tm [7],thermal shift delta Tm [8],thermal shift delta Tm [9],thermal shift delta Tm [10],thermal shift delta Tm [11],thermal shift delta Tm [12],thermal shift delta Tm [13],thermal shift delta Tm [14],thermal shift delta Tm [15],thermal shift delta Tm [16],thermal shift delta Tm [17],thermal shift delta Tm [18],thermal shift delta Tm [19],thermal shift delta Tm [20]
Cc1cc(Nc2nc(N[C@@H](C)c3ccc(F)cc3)c(C#N)cc2F)n[nH]1,4.55 °C,2.52 °C,0.11 °C,4.41 °C,0.57 °C,1.39 °C,4.44 °C,1.88 °C,2.31 °C,1.28 °C,0.47 °C,11.9 °C,8.62 °C,-0.1 °C,1.2 °C,0.67 °C,8.11 °C,-0.41 °C,0.19 °C,0.12 °C
CNC(=O)c1ccccc1Nc1nc(Nc2ccc(N3CCOCC3)cc2OC)ncc1Cl,1.17 °C,-0.15 °C,0.35 °C,4.35 °C,0.45 °C,0.26 °C,2.21 °C,2.54 °C,1.62 °C,0.51 °C,1.29 °C,11.8 °C,5.34 °C,0.37 °C,0.69 °C,0.1 °C,4.89 °C,0.54 °C,1.58 °C,0.57 °C
Cn1cnc(N)c2ncnc1-2 [3-Methyladenine (3-MA)],0.36 °C,0.39 °C,0.47 °C,-0.25 °C,0.15 °C,0.39 °C,0.4 °C,0.91 °C,1.15 °C,0.12 °C,-0.01 °C,0.75 °C,-3.2 °C,0.15 °C,0.64 °C,0.46 °C,-0.06 °C,0.64 °C,0.43 °C,0.03 °C
Cc1ccc(NC(=O)c2ccc(CN3CC[C@H](N(C)C)C3)c(C(F)(F)F)c2)cc1Nc1nccc(-c2cncnc2)n1 [Bafetinib (INNO-406)],0.37 °C,3.32 °C,0.29 °C,0.16 °C,0.43 °C,0.25 °C,0.34 °C,0.18 °C,0.66 °C,0.35 °C,0.08 °C,0.37 °C,-2.81 °C,1.08 °C,0.77 °C,0.5 °C,-0.31 °C,0.4 °C,1.66 °C,0.62 °C
CC#CC(=O)N1CCC[C@H]1c1nc(-c2ccc(C(=O)Nc3ccccn3)cc2)c2c(N)nccn12 [Acalabrutinib (ACP-196)],1.09 °C,0.55 °C,0.39 °C,-0.37 °C,0.24 °C,0.4 °C,0.38 °C,0.89 °C,1.22 °C,0.5 °C,0.54 °C,1.21 °C,-2.72 °C,0.31 °C,0.59 °C,0.02 °C,0.81 °C,0.52 °C,1.01 °C,0.32 °C
Cc1nc(N)sc1-c1ccnc(Nc2ccc(N3CCOCC3)cc2)n1,3.37 °C,1.11 °C,0.62 °C,3.79 °C,1.2 °C,1.67 °C,2.84 °C,5.04 °C,2.31 °C,1.72 °C,2.53 °C,13.4 °C,8.12 °C,0.36 °C,0.56 °C,0.98 °C,6.87 °C,0.66 °C,0.8 °C,0.42 °C
Cc1ccc(Nc2cc(N[C@@H]3CCCC[C@@H]3N)nnc2C(N)=O)nc1C,2.16 °C,0.73 °C,0.52 °C,2.19 °C,1.5 °C,1.66 °C,1.11 °C,1.06 °C,1.11 °C,0.51 °C,-0.04 °C,6.83 °C,5.76 °C,0.7 °C,1.49 °C,0.67 °C,4.95 °C,1.48 °C,1.39 °C,0.12 °C
CS(=O)(=O)CCNCc1ccc(-c2ccc3ncnc(Nc4ccc(OCc5cccc(F)c5)c(Cl)c4)c3c2)o1,-0.27 °C,0.18 °C,0.24 °C,0.39 °C,0.11 °C,0.01 °C,0.17 °C,0.48 °C,0.99 °C,0.27 °C,-0.1 °C,1.34 °C,-0.68 °C,0.97 °C,0.44 °C,0.61 °C,-0.63 °C,1.04 °C,0.83 °C,0.48 °C
NC(=O)c1ncn([C@@H]2O[C@H](CO)[C@@H](O)[C@H]2O)c1N [AICAR (Acadesine)],0.81 °C,0.42 °C,0.68 °C,0.15 °C,0.5 °C,0.66 °C,0.55 °C,0.59 °C,0.31 °C,0.46 °C,0.05 °C,0.57 °C,-1.12 °C,-0.02 °C,0.45 °C,0.5 °C,0.02 °C,0.92 °C,1.07 °C,-0.25 °C
Cn1c(=O)c(F)c(Nc2ccc(I)cc2F)c2c(=O)n(C[C@@H](O)CO)cnc21,1.03 °C,0.28 °C,0.51 °C,0.07 °C,0.21 °C,0.15 °C,0.78 °C,0.35 °C,0.83 °C,0.43 °C,0.47 °C,1.59 °C,-1.32 °C,0.23 °C,0.72 °C,1.08 °C,0.18 °C,0.76 °C,0.33 °C,0.02 °C
O=C1NC(=O)/C(=C/c2ccc3nccc(-c4ccncc4)c3c2)S1,1.29 °C,0.51 °C,0.38 °C,2.47 °C,0.28 °C,0.79 °C,0.4 °C,7.2 °C,1.96 °C,0.48 °C,1.23 °C,8.62 °C,0.06 °C,0.11 °C,0.15 °C,0.36 °C,3.51 °C,0.22 °C,1.03 °C,0.79 °C
CNS(=O)(=O)C[C@H]1CC[C@H](N(C)c2[nH]cnc3nccc2-3)CC1 [Oclacitinib],3.43 °C,0.36 °C,0.63 °C,1.78 °C,1.09 °C,1.35 °C,1.01 °C,1.87 °C,0.99 °C,0.23 °C,0.5 °C,7.33 °C,-0.02 °C,0.31 °C,0.53 °C,0.33 °C,3.72 °C,0.36 °C,1.6 °C,0.51 °C

# — the supplement of paper PMC9694430
